This note sets out measurements from ChEMBL document CHEMBL4513216, “Probing the Open Global Health Chemical Diversity Library for Multistage-Active Starting Points for Next-Generation Antimalarials” (ACS Infect Dis, 2020).

Structures are written as SMILES. About 8,600 (12%) of roughly 69,000 compounds showed an effect of 50% or more. This excerpt belongs to a sample that is enriched for strong results.

The test system of this assay is Plasmodium berghei. Description: Screen against P. berghei liver stage (PbLuc), transformed with Luciferase, at 10uM. In kind it is functional, HepG2. The conditions noted are these: tested at 10 uM.
`N#CCCN(C(=O)CCc1cscn1)c1ccc2c(c1)OCCO2`: the INHIBITION is listed as -7.46%.
The value for `O=C(COCCOc1ccccc1)NC1CCN(c2ccccn2)CC1` was -10.7%.
Consider `Cc1cc(C)n(CC2CCN(CC(O)CN3CCOCC3)CC2)n1` (configuration not stated), for which the INHIBITION is on record as -5.22%.
The same measure for `Cn1cc(CN2C[C@@H]3COC[C@]3(C(=O)NCc3ccccn3)C2)cn1`: 13.7%; for `CN1CCCC1CCn1ccnc1-c1nc(-c2ccccc2)no1` (configuration not stated): 51.8%.
Regarding `CC(C)n1cc(CN2CCCN(C(=O)C3CCCN3C)CC2)cn1` (configuration not stated), the INHIBITION came to 26.4%.
The same measure for `CCCC(=O)N1CCC([C@@H]2C[C@H](C(F)(F)F)n3nc(C)cc3N2)CC1`: -29.8%; for `CC1CCCN(Cc2cccc(C(=O)Nc3nccs3)c2)C1` (configuration not stated): -37.8%.
The value for `Cn1cc(-c2cc(C(F)F)n3nc(CCC(=O)O)nc3n2)cn1` was -24.1%; that for `Cc1ccc(Cn2cc(Br)c(NS(C)(=O)=O)n2)cc1` was 19.575%; that for `CNCc1cnc(Nc2ccccc2)nc1` was 39.9%.
The same measure for `CCc1ncncc1C(=O)NC1CCc2nc(C)cn2C1` (configuration not stated): -53.5%; for `COc1ccc(-n2cccn2)c(CN2CCC3(CCNCC3)C2)c1`: 53%.
As for `Cc1cc(NC(=O)NCC(C)N2CCOCC2)n(C)n1` (configuration not stated), the INHIBITION came to -17%.
As for `CC(C)CN1CC2(CCN(C(=O)c3cnccn3)CC2)CC1=O`, the INHIBITION came to -33%.
Consider `CC(=O)c1cc(Br)cc(F)c1OCC(=O)NC1CC1`, for which the INHIBITION is -3.72%.
The same measure for `COCC(=O)N1CCCn2c(CN3CCCC3=O)nnc2C1`: -15.6%; for `Cc1ccc2c(c1)c(CNC(=O)C1CC(=O)N(C3CC3)C1)nn2C` (configuration not stated): -6.34%; for `CCCc1nc(CNC(=O)Cc2cc(C)no2)cs1`: 31.6%.
Take `CCC(C)[C@H](N)c1nnc(SCC(=O)Nc2ccc(Br)cc2)o1` (some centres not stated): the INHIBITION is 41.1%.
The same measure for `COCCc1ncc(CN2CCC3(CCCN(CC4CC4)C3)C2)cn1` (configuration not stated): 46.6%; for `COc1cccc2c(=O)n(Cc3ccnc(C)c3)cnc12`: 17.5%.
The same measure for `O=C(CN1CCC(c2ccnn2CCO)CC1)NC1CCCC1`: -11.4%; for `COc1ccc(OCCNc2cccc(C(=O)N3CCOCC3)c2)cc1`: -12.5%.
The value for `CN1CCN(C[C@@H]2CN(C(=O)CC3CCCCC3)C[C@@H]2CO)CC1` was 6.65%; that for `COCCN1C(=O)[C@]2(CC[C@@H]3CN(C(=O)NC(C)C)C[C@@H]32)N=C1C` was 57.1%.
In the case of `O=C(NC1CCN(c2ccc(-c3ccccc3F)nn2)C1)c1cc[nH]n1` (configuration not stated), the INHIBITION came to 49.5%.
The same measure for `CN(c1ncnc2sccc12)C1CCCN(c2cccnn2)C1` (configuration not stated): 7.18%; for `Cc1cccc(C(=O)N2CCN(C)CC2)c1NC(=O)c1ccncc1`: 52.6%.
The same measure for `CCc1ncc(C(=O)N2CCn3c(CC)nnc3C2)s1`: 53.9%; for `CC(=O)N1N=C(c2ccccc2)OC1C(=O)NCCc1ccc(Cl)cc1` (configuration not stated): -53.7%.
The value for `CCOc1cccc(C(C(=O)O)N(C)Cc2cc(C)no2)c1` (configuration not stated) was -24.6%; that for `O=C(c1ccco1)N1C[C@H]2CCCN(CC3CCOCC3)[C@H]2C1` was 49.5%.
Turning to `COCC(NC(=O)c1ccco1)c1cccc(C(F)(F)F)c1` (configuration not stated), the INHIBITION turned out to be -31.6%.
As to `CN(CCOc1ccc(Cl)cc1)Cc1ccc(S(=O)(=O)N(C)C)o1`, the INHIBITION came out at 51%.
The value for `COc1ccc2c(ccn2CCC(=O)NCCCC(=O)O)c1` was 24.7%.
The same measure for `c1cnn(Cc2nnc3n2CCCN(Cc2ccsc2)C3)c1`: 32.4%; for `CO[C@@H]1CC[C@@H](N(C)C(=O)c2cn3cc(C)ccc3n2)[C@H]1O`: -2.65%; for `CN1CCN(c2ccccc2NC(=O)c2ccco2)CC1`: 50.4%.
The same measure for `c1ccc2oc(CCCN3CCCC(Cn4cncn4)C3)nc2c1` (configuration not stated): 45.7%; for `CCN1C(=O)C2(CCOCC2)c2cc(NC(=O)c3csnn3)ccc21`: -35.2%; for `O=C(Cc1ccc(-n2cnnn2)cc1)Nc1cnn(CC(F)F)c1`: 42.6%.
On to `Cc1cc(C)n(CC2CN(CC(=O)Nc3cccnc3)CCO2)n1` (configuration not stated), for which the INHIBITION worked out at -14.3%.
`COc1c(CNCc2ccc(C(=O)N(C)C)cc2)c(C)nn1C`: the INHIBITION came to 56.3%.
As to `O=C(NCCc1nc(C2CC2)no1)[C@H]1CNC[C@H](C(=O)N2CCCC2)C1`, the INHIBITION stood at -31.3%.
For `NCCn1cc(C(=O)NCc2ccccc2Cn2cccn2)nn1`, the INHIBITION is on record as 29.4%.
The same measure for `Cc1noc(C)c1-c1n[nH]c2c1CN(S(=O)(=O)c1cccnc1)CC2`: 23.3%; for `CCN(CC)C(=O)c1ccc(-c2ccsc2)nc1C`: -6.53%.
The same measure for `COc1ccc(C(=O)C2CCCN(Cc3cnn(C)c3C)C2)c(OC)c1` (configuration not stated): 14.3%.
The value for `COCCNC(=O)[C@H]1C[C@@H]2CCN(CCc3ccccc3)C[C@@H]2O1` was 22.9%; that for `O=C(c1ccc(Br)o1)N1CCN(Cc2ccc(OC(F)(F)F)cc2)CC1` was 90%.
Regarding `C[C@H]1CN(Cc2cnn(C)c2)C[C@@]12CCN(Cc1cccnc1)C2=O`, the INHIBITION was 48.2%.
The same measure for `NC(=O)c1ccc(NC(=O)c2ccncc2F)cn1`: 9%; for `Cc1ccccc1N1CC(c2nnc(N)s2)CC1=O` (configuration not stated): -37.1%.
Take `NCc1ccc(OC(F)F)cc1OC(F)F`: the INHIBITION was found to be 74%.
The value for `Cc1nn(C)c(C)c1C1CCCN1C(=O)c1cnccn1` (configuration not stated) was 2.97%; that for `c1cncc(CN2CCCC(Nc3ncnc4c3CCNCC4)C2)c1` (configuration not stated) was 20.9%.
The same measure for `O=C(c1cnccn1)N1C[C@@H]2CCN(c3cnccn3)C[C@@H]2C1`: 35.8%.
Consider `O=C(CCN1CCc2[nH]nc(C(F)(F)F)c2C1)Nc1ccccc1`, for which the INHIBITION worked out at 61.1%.
The value for `Cc1nnc(CN(C)Cc2ccc(C(=O)Nc3sccc3C#N)cc2)o1` was 15.9%; that for `Cc1noc(C)c1CN1C[C@@H]2COC[C@@H](CC(=O)N3CCCO3)[C@@H]2C1` was -0.388%; that for `COc1ccccc1OCc1cc(C(=O)N2CCN[C@H](C)C2)n[nH]1` was 51.8%.
With `Cc1cc(CNC(=O)NCCCC(=O)N2CCc3ccccc32)no1`, the INHIBITION worked out at 45.4%.
The value for `COc1ccc(CN2CCN(C3CCc4ccccc4C3)CC2)cc1O` (configuration not stated) was 46.7%.
The value for `CC1c2ncc(Cn3cccn3)n2CCN1Cc1cccnc1` (configuration not stated) was -9.26%.
`CC(C)CC(C#N)NC(=O)CCNC(=O)C(C)(C)C` (configuration not stated): the INHIBITION came to 55.5%.
The value for `Cc1cc(C[C@@H]2CCC[C@H]2NCc2ccccc2C)on1` was 44.1%.
